19 molecules from PubChem BioAssay (Tox21) can be followed below.

A short description of assay [1]: qHTS assay to identify small molecule antagonists of the estrogen related receptor (ERR) signaling pathway from Tox21 library - cell viability counter screen (AID 1224834). Further: nearly all actives have a fitted effect of over 30% in size. Further: potency means the concentration at half of the fitted maximal effect. In a few lines: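 Compounds in DMSO were pinned onto ERR cells that had been incubated for 6 h, and the plates were held at 37 C for 17.5 h. CellTiter-Fluor reagent was then added and fluorescence was measured after 30 min.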

Assay [2] concerns the target Luciferin 4-monooxygenase (Photinus pyralis) (UniProt P08659). Description: qHTS assay to identify small molecule inhibitors of firefly luciferase (AID 1224835). Further: nearly all actives have a fitted effect of over 25% in size. Further: potency means the concentration at half of the fitted maximal effect. In a few lines: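 Inhibition of purified Photinus luciferase is measured by luminescence. Substrate levels (D-luciferin, ATP) sit at their KM values. Each compound is tested in a concentration series.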
In general terms: In qHTS, concentration-response curves come from the screen itself.

A short description of assay [3]: qHTS assay to identify small molecule agonists of the constitutive androstane receptor (CAR) signaling pathway - cell viability counter screen (AID 1224836). Further: nearly all actives have a fitted effect of over 45% in size. Further: potency means the concentration at half of the fitted maximal effect. In a few lines: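 Double-stable HepG2 hepatoma cells (hCAR plus CYP2B6-2.2kb) are treated for 23 h at 37 C with test compounds in 15-point concentration series. PK11195 at 0.75 uM final is co-added. Cell viability is quantified by CellTiter-Fluor.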

Assay [4] in a line: qHTS assay to identify small molecule antagonists of the constitutive androstane receptor (CAR) signaling pathway - cell viability counter screen (AID 1224837). Further: series mostly up to about 92 µM; nearly all actives have a fitted effect of over 45% in size. In a few lines:
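Cells are seeded, rested 4 hr at 37 C/5% CO2, dosed with compound (15-point series) and 50 nM CITCO, incubated a further 23 hr, and then CellTiter-Fluor reagent is added before fluorescence is read. The line is HepG2 with stable hCAR and CYP2B6-2.2kb.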

A short description of assay [5]: qHTS assay to identify small molecule antagonists of the estrogen related receptor signaling pathway with the pleiotropic PPARgamma coactivator (PGC) from Tox21 10K library - cell viability counter screen (AID 1224840; active means well fitted cell-killing curve with a large enough effect in the repeat runs, not every such curve was filed as active; further: nearly all actives have a fitted effect of over 40% in size; further: potency means the concentration at half of the fitted maximal effect). In a few lines: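 Cell viability is measured by CellTiter-Fluor fluorescence in PGC/ERR cells that receive compounds after a 6-hour attachment period and are then incubated 17.5 hours at 37 C.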

The target of assay [6] is Thyrotropin receptor (Homo sapiens) (UniProt P16473). Description: qHTS assay to identify small molecule agonists of the thyroid stimulating hormone receptor (TSHR) signaling pathway (AID 1224843; calls by dose curve; further: nearly all actives have a fitted effect of over 45% in size; further: potency means the concentration at half of the fitted maximal effect). In a few lines: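 Agonist activity read as cAMP rise via d2/cryptate HTRF competition, 1 h room-temperature detection, in HEK293 cells expressing TSHR. Fifteen-point titrations, each run in triplicate, with a 30 min room-temperature incubation beforehand.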

A short description of assay [7]: qHTS assay to identify small molecule agonists of the hypoxia (HIF-1) signaling pathway - cell viability counter screen (AID 1224844; calls by dose curve; further: nearly all actives have a fitted effect of over 50% in size; further: potency means the concentration at half of the fitted maximal effect). In a few lines:
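Viability counter screen: HRE-bla ME-180 cells plated 5 hrs before compound addition, treated 17 hrs at 37C and 5% CO2, then CellTiter-Glo added after the FRET reporter read; luminescence after 30 min.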

For assay [8], the target named is Nuclear receptor subfamily 1 group I member 3 (Homo sapiens) (UniProt Q14994). The assay can be described thus: qHTS assay to identify small molecule antagonists of the constitutive androstane receptor (CAR) signaling pathway (AID 1224838).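 Further: HepG2 cells stably expressing hCAR with CYP2B6 luciferase reporter stimulated by CITCO; nearly all actives have a fitted effect of over 40% in size.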 Further: potency means the concentration at half of the fitted maximal effect. In a few lines:
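Luminescence from a CYP2B6-2.2kb promoter reporter in hCAR-expressing HepG2 cells reflects CAR signaling. Cells received compounds at 15 concentrations and 50 nM CITCO (final), then incubated 24 h at 37 C/5% CO2.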

Assay [9] shares this target. Description: qHTS assay to identify small molecule agonists of the constitutive androstane receptor (CAR) signaling pathway (AID 1224839).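 Further: HepG2 cells stably carrying human CAR and a CYP2B6 luciferase reporter; series mostly up to about 92 µM; nearly all actives have a fitted effect of over 15% in size.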 In a few lines:
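Readout: firefly luciferase luminescence via ONE-Glo. System: HepG2 double-stable for hCAR and CYP2B6-2.2kb. Conditions: 15-point compound titration, PK11195 at 0.75 uM final, 24 h incubation.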

Assay [10] can be described thus: qHTS assay to identify small molecule agonists of the estrogen related receptor signaling pathway with the pleiotropic PPARgamma coactivator (PGC) from Tox21 10K library (AID 1224842). Further: nearly all actives have a fitted effect of over 15% in size. In a few lines:
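Luminescence from One-Glo (30 min, room temperature) measured after PGC/ERR cells had 18 h at 37 C with pinned compound (23 nL in DMSO). Cells had been seeded at 2,000 per well and pre-incubated 6 h.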

Where “and” joins values, the source holds several entries; their conditions need not be identical. Identical values can stand only once. Results filed as inconclusive are left out. Calls of active or inactive are those of the source. Unless noted, the call rests on the fitted dose curve; in most records, active means well fitted curve in the direction sought with a large enough effect in the repeat runs; inconclusive means weak or mixed curves; inactive means no such curve, though single readings can be large; an effect the other way counts as inactive or inconclusive.

Luciferin 4-monooxygenase (Photinus pyralis), sequence (P08659 whole entry, looked up): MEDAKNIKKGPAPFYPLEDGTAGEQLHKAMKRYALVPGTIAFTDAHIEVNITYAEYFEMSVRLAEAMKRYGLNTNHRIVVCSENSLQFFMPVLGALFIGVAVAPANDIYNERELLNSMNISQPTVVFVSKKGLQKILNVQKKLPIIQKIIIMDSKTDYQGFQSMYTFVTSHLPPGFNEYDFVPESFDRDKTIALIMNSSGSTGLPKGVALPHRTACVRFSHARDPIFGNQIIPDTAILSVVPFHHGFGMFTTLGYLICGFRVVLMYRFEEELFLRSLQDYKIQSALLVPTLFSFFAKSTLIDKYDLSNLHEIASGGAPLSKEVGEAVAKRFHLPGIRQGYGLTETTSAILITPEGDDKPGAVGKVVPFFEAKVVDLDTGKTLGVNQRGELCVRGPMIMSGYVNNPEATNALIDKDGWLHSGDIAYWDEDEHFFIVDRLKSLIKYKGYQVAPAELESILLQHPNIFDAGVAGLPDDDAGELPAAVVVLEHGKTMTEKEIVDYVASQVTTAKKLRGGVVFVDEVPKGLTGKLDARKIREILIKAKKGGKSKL
Thyrotropin receptor (Homo sapiens), sequence (P16473 whole entry, looked up): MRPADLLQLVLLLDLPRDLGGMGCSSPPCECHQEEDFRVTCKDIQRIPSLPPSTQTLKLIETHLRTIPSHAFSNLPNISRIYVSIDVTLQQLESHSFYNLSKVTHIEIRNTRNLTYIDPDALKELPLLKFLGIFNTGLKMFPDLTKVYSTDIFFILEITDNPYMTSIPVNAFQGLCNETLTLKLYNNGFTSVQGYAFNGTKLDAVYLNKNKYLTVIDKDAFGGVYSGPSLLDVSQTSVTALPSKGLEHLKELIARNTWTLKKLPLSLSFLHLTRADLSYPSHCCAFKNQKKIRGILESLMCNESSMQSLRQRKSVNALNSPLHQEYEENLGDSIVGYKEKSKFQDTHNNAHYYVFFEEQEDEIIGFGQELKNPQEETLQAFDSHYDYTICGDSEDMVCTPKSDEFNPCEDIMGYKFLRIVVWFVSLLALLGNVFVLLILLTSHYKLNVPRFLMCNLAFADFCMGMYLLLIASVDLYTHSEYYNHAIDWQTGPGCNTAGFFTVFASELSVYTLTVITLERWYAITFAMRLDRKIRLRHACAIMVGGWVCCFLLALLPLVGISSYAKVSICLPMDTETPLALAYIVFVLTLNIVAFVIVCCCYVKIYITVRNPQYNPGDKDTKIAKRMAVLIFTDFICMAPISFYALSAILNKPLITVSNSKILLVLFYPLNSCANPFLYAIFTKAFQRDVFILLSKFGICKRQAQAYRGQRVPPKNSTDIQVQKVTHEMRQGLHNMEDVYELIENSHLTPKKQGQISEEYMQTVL
Nuclear receptor subfamily 1 group I member 3 (Homo sapiens), sequence (Q14994 whole entry, looked up): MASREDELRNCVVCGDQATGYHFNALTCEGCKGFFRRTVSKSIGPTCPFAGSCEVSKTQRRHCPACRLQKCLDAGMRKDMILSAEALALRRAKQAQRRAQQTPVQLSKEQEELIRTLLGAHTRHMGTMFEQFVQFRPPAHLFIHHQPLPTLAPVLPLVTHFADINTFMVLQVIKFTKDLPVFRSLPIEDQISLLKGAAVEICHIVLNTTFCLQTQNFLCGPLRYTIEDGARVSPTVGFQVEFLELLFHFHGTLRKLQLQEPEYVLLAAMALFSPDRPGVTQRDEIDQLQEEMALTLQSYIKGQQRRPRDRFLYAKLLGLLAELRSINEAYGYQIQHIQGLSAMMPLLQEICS

As for `CCCCCCCC(=O)OCC(COC(=O)CCCCCCC)OC(=O)CCCCCCC`, the Potency result in [1], in assay [2], in assay [3], in assay [4], in assay [5] and in assay [6] was “inactive” in each case. Also, the Potency entry in assay [7] was “inactive”.

In the case of `O=C(O)CC(O)C(=O)O` (stereo not drawn), the Potency result in [1], in [2], in [3], in assay [4], in assay [8] and in assay [9] was “inactive” each time. The Potency entry in assay [5], in [6] and in assay [7] was “inactive” in each case.

Regarding `CC(O)(P(=O)(O)O)P(=O)(O)O`, the Potency result in [1], in [2], in assay [3], in assay [5], in [6] and in [7] was “inactive” throughout.

For `CC(=O)CCC(=O)O`, the Potency result in assay [1], in assay [2], in [3], in [4], in [8] and in assay [9] was “inactive” in each case. Also, the Potency result in [5], in [6] and in [7] was “inactive” throughout.

`Cc1ncc([N+](=O)[O-])n1C`: the Potency entry in [1], in assay [2], in [3], in assay [8], in [9] and in assay [5] was “inactive” each time. For the same molecule, the Potency result in [10], in [6] and in assay [7] was “inactive” in each case.

On to `CC(=O)C(=O)O`, for which the Potency result in assay [1], in assay [2], in assay [3], in assay [4], in assay [8] and in assay [9] was “inactive” throughout. Further, the Potency entry in assay [5], in assay [6] and in [7] was “inactive” each time.

For `O=CC(=O)c1ccccc1`, the Potency entry in [1], in assay [2], in [3], in assay [9], in [5] and in assay [7] was “inactive” each time. Moreover, the Potency in [8] was 68.7 µM (active); in assay [6], 27.3 µM (active).

Regarding `CN[C@H]1CC[C@@H](c2ccc(Cl)c(Cl)c2)c2ccccc21`, the Potency in [1] is 29.8 µM (active); in [5], 26.6 µM (active). The Potency entry in assay [2], in assay [3], in assay [8], in [9] and in [7] was “inactive” each time.

On to `F[B-](F)(F)F`, for which the Potency result in assay [1], in assay [2], in [3], in [5], in assay [6] and in [7] was “inactive” throughout.

In the case of `CCCCC1(COC(=O)CCC(=O)O)C(=O)N(c2ccccc2)N(c2ccccc2)C1=O`, the Potency result in assay [1], in assay [2], in assay [3], in assay [5], in assay [10] and in [6] was “inactive” each time. The Potency result in assay [7] is “inactive”.

In the case of `CN(C)C(=S)SC(=S)N(C)C`, the Potency in [1] was 1.98 µM (active) and 1.54 µM (active) and 1.68 µM (active); in assay [2], 25.8 µM (active) and 11.2 µM (active) and 12.3 µM (active); in assay [3], 2.22 µM (active) and 1.72 µM (active) and 3.76 µM (active); in assay [8], 1.25 µM (active) and 1.54 µM (active) and 2.37 µM (active); in assay [5] it was 1.25 µM (active) and 1.37 µM (active) and 1.68 µM (active); in [7], 2 µM (active) and 1.23 µM (active). For the same molecule, the Potency result in assay [9], in assay [10] and in [6] was “inactive” in each case.

Consider `CCOc1ccc(NC(C)=O)cc1`, for which the Potency result in [1], in [2], in [3], in assay [4], in [5] and in assay [10] was “inactive” each time. In addition, the Potency result in assay [6] and in assay [7] was “inactive” throughout.

Consider `Cc1cc(=O)oc2cc(O)ccc12`, for which the Potency entry in assay [1], in assay [2], in assay [3], in assay [8], in assay [9] and in assay [5] was “inactive” throughout. Also, the Potency entry in assay [6] and in assay [7] was “inactive” each time.

As for `OC[C@H]1O[C@H](O[C@]2(CCl)O[C@H](CCl)[C@@H](O)[C@@H]2O)[C@H](O)[C@@H](O)[C@H]1Cl`, the Potency entry in assay [1], in assay [2], in assay [3], in assay [4], in assay [5] and in assay [6] was “inactive” in each case. The Potency result in assay [7] was “inactive”.

With `O=S1(=O)OC(c2ccc(O)cc2)(c2ccc(O)cc2)c2ccccc21`, the Potency in assay [1] was 27.3 µM (active) and 18.8 µM (active); in assay [2], 31.7 µM (active) and 17.8 µM (active) and 12.3 µM (active); in assay [3], 30.6 µM (active) and 27.3 µM (active) and 33.5 µM (active); in assay [5] it was 30.6 µM (active) and 27.3 µM (active) and 21.1 µM (active). For the same molecule, the Potency entry in assay [8], in assay [9], in assay [10] and in assay [7] was “inactive” each time.

Regarding `COc1ccc2cc(S(=O)(=O)N[C@H](CC(=O)N[C@H](Cc3ccc(CN4[C@H](C)CCC[C@@H]4C)cc3)C(=O)N(C)C(C)C)c3ccc4c(c3)OCO4)ccc2c1`, the Potency in assay [1] is 51.6 µM (active); in assay [3], 23 µM (active); in assay [8], 41 µM (active); in [5] it was 29 µM (active); in [7], 10.4 µM (active). Further, the Potency result in [2], in assay [9], in [10] and in [6] was “inactive” throughout.

On to `CC1(C)S[C@@H]2[C@H](NC(=O)[C@H](N)c3ccccc3)C(=O)N2[C@H]1C(=O)O`, for which the Potency result in assay [1], in assay [2], in [3], in assay [4], in assay [5] and in [6] was “inactive” in each case. Further, the Potency entry in assay [7] is “inactive”.

On to `CN1CCC[C@H]1c1cccnc1`, for which the Potency entry in assay [1], in assay [2], in assay [3], in assay [4], in assay [8] and in assay [5] was “inactive” each time. Besides, the Potency entry in assay [7] is “inactive”.

As to `NC(=O)c1cccnc1`, the Potency result in assay [1], in assay [2], in assay [3], in assay [8], in assay [9] and in assay [5] was “inactive” each time. The Potency result in assay [6] and in [7] was “inactive” each time.
